Shown are actives, neighbours in structure and some others; about 3.5% of the full set was active somewhere.
Rv3671c protease: Rv3671c serine protease inhibitors, primary screen, biochemical, fluorescence polarization, M. tuberculosis H37Rv; 320,000 tested, 0.048% active; P9WHR9; inhibition, % at 5.96 µM; in the data active means inhibition above about 38%;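 further: extracellular domain of Rv3671c used as enzyme; 0% = enzyme with DMSO and 100% = no enzyme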
Mtb FBA inh: Mtb FBA enzyme inhibitors, primary screen, biochemical, fluorescence, strain H37Rv | Fructose-bisphosphate aldolase (Mycobacterium tuberculosis (strain ATCC 25618 / H37Rv)), … | purified M. tuberculosis FBA, fluorescence read-out | inhibition, % at 1 µM | 360,000 tested, 2.3% active | AID 588726, 2011; in the data active means inhibition above about 27%;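 further: 0% = vehicle and 100% = reference inhibitor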
GDH-TPI counter: GDH-TPI coupling enzyme inhibitors, primary screen, artefact control for M. tuberculosis FBA inhibitor project, biochemical, absorbance, full deck; GDH-TPI coupled enzyme counterscreen, NADH absorbance; inhibition, % at 4.8 µM; 360,000 tested, 1.2% active; AID 588335, 2011; in the data active means inhibition above about 30%;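 further: 0% = DMSO wells and 100% = wells lacking the enzyme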
UGM FP inh: M. tuberculosis UGM enzyme inhibitors, primary screen, biochemical, fluorescence polarization, single point. UDP-galactopyranose mutase (Mycobacterium tuberculosis (strain ATCC 25618 / H37Rv)), …. purified UGM, fluorescence polarization probe displacement. inhibition, % at 10 µM. 320,000 tested, 0.06% active. AID 504406, 2011; in the data active means inhibition above about 10%, passing the limit was not always enough
Target sequence (P9WIQ1 whole entry, looked up): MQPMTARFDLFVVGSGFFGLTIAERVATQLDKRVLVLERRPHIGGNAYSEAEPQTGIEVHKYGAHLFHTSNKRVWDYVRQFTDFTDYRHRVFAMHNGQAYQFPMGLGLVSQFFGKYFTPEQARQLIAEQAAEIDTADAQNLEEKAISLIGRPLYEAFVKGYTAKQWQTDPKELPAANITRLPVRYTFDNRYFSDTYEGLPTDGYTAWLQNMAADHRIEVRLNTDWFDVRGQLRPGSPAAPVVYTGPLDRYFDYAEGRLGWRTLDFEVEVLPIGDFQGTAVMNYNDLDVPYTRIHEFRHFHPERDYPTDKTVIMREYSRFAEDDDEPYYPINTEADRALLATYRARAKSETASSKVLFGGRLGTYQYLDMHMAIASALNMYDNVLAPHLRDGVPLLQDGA
An asterisk follows results filed as active.

For CC(C)Cc1ccc(-c2cc3nc(NCCc4ccc(S(N)(=O)=O)cc4)ccn3n2)cc1 the results were Mtb FBA inh 13 and GDH-TPI counter 2.
Cc1ccccc1N1C(=O)c2cccc3cccc(c23)C1=O was read as Rv3671c protease -4, Mtb FBA inh 2, GDH-TPI counter 35* and UGM FP inh 3.
COc1ccc2cc3cc(C(=O)N4CCCCC4C)oc3nc2c1 (centres undefined) was read as Rv3671c protease 0, Mtb FBA inh 40*, GDH-TPI counter 49* and UGM FP inh 1.
`O=C(O)c1ccc(-c2nc(-c3ccc(Cl)cc3)cs2)cc1` gave Mtb FBA inh 2 and GDH-TPI counter 2.
For Cc1ccc(Nc2ccc(C(=O)O)cc2N)cc1 the results were Rv3671c protease -15 and UGM FP inh -1.
`Cc1cnc(C(=O)NC2CC(C)(C)Cc3c2cnn3-c2cccc(F)c2)cn1` (centres undefined) gave Rv3671c protease -4, Mtb FBA inh -1, GDH-TPI counter 4 and UGM FP inh -1.
For Cc1nc2c(OCc3ccc(C(F)(F)F)cc3)cccn2c1N(C)Cc1cccs1 the results were Mtb FBA inh -4 and GDH-TPI counter 8.
For CN(Cc1cnc2nc(N)nc(N)c2n1)c1ccc(C(=O)NC(CCC(=O)O)C(=O)O)cc1 (centres undefined) the results were Mtb FBA inh 74* and GDH-TPI counter 21.
CCOC(=O)Cc1csc(NS(=O)(=O)c2ccc3c4c(cccc24)C(=O)N3CC)n1 was read as Rv3671c protease 2, Mtb FBA inh -1, GDH-TPI counter 9 and UGM FP inh 2.
`CNc1nc2c(C)cccn2c(=O)c1C=NCc1ccccc1` gave Rv3671c protease -7, Mtb FBA inh 8, GDH-TPI counter 12 and UGM FP inh -2.
For COc1ccccc1/C=N/NC(=O)c1csc(C)c1C the results were Rv3671c protease 2, Mtb FBA inh 2 and GDH-TPI counter 17.
`O=C1CCN(Cc2ccc(O)cc2)CCN1CCO` gave Rv3671c protease -8, Mtb FBA inh 1, GDH-TPI counter 34* and UGM FP inh 0.
O=C(O)c1cccc(-c2ccccc2)c1O was read as Mtb FBA inh 116* and GDH-TPI counter -4.
`CCC(C)NC(=O)c1ccc2nc(-c3ccc(OC)c(OC)c3)c(-c3ccc(OC)c(OC)c3)nc2c1` (centres undefined) gave Rv3671c protease 4, Mtb FBA inh -1, GDH-TPI counter 4 and UGM FP inh -2.
`COc1ccc(NC(=O)/C(=C\c2ccc(OC)c(OC)c2)NC(=O)c2ccco2)cc1` gave Rv3671c protease -6, Mtb FBA inh 0, GDH-TPI counter 37* and UGM FP inh -2.
`CCOc1cc(/C=N/NC(=O)c2ccc(N(C)S(=O)(=O)c3ccccc3)cc2)ccc1OC` gave Rv3671c protease -60, Mtb FBA inh 1, GDH-TPI counter 42* and UGM FP inh 0.
Screening Cc1noc(/C=C/N(C)C)c1S(=O)(=O)N1CCCC(C(=O)Nc2ccc(F)cc2F)C1 (centres undefined) returned Rv3671c protease -15, Mtb FBA inh -6, GDH-TPI counter 39* and UGM FP inh -3.
For O=C(CN1C(=O)NC2(CCc3ccccc32)C1=O)Nc1ccc(Cl)cc1F (centres undefined) the results were Mtb FBA inh -6 and GDH-TPI counter 16.
For CCn1c(CNc2ccc(Cl)cc2)nnc1SCC#N the results were Rv3671c protease 5, Mtb FBA inh -1, GDH-TPI counter -1 and UGM FP inh -1.
For CCOc1ccc(CN(C)CC(=O)Nc2ccc([N+](=O)[O-])cc2Cl)cc1 the results were Rv3671c protease 2, Mtb FBA inh 1, GDH-TPI counter -1 and UGM FP inh -2.
Screening Cc1ccc2c(c1)[nH]c1c(=O)n(CCN3CCCCC3)cnc12 returned Rv3671c protease 1, Mtb FBA inh 9, GDH-TPI counter 4 and UGM FP inh 0.
For CC(C)NC(=O)C1(C)CCCN1C(=O)c1cc(C#N)cs1 (centres undefined) the results were Mtb FBA inh 1 and GDH-TPI counter 0.
`CCOc1ccc(-c2c(C(=O)N/N=C/c3c[nH]c4ccccc34)nnn2-c2nonc2N)cc1` gave Rv3671c protease 28, Mtb FBA inh -2, GDH-TPI counter 40* and UGM FP inh 2.
Screening O=C(CSc1nnc(-c2ccccc2)c(-c2ccccc2)n1)NC1CCS(=O)(=O)C1 (centres undefined) returned Rv3671c protease 7, Mtb FBA inh -3, GDH-TPI counter -4 and UGM FP inh 0.
For Cn1cc(/C=N\NC(=O)c2cccs2)c2ccccc21 the results were Rv3671c protease -4, Mtb FBA inh 0, GDH-TPI counter 32* and UGM FP inh 0.
Screening COC(CSc1nc(N)c2c3c(sc2n1)CN(C)CC3)OC returned Rv3671c protease -2, Mtb FBA inh 181*, GDH-TPI counter 36* and UGM FP inh 0.
CN(C)S(=O)(=O)c1cccc(NC(=O)COC(=O)/C=C/c2ccc(Br)o2)c1 was read as Rv3671c protease -11, Mtb FBA inh 0, GDH-TPI counter 39* and UGM FP inh -1.
For O=C(/C=C/c1ccc([N+](=O)[O-])cc1)Nc1cccc(S(=O)(=O)NC2=NCCCCC2)c1 the results were Rv3671c protease 2, Mtb FBA inh 3, GDH-TPI counter 41* and UGM FP inh -2.
Screening COc1ccc(/C=C/C(=O)Nc2nc(N)n(-c3ccccc3)n2)cc1 returned Rv3671c protease 5, Mtb FBA inh -3, GDH-TPI counter 33* and UGM FP inh 0.
`CN1C(=O)C2(N=c3ccccc3=N2)c2ccccc21` gave Rv3671c protease -1, Mtb FBA inh 30*, GDH-TPI counter 19 and UGM FP inh -3.
Screening CN(C)N=Nc1nc2c(c(=O)n(C)c(=O)n2C)n1C returned Rv3671c protease 6, Mtb FBA inh 0, GDH-TPI counter 34* and UGM FP inh 1.
`Cc1ncc(CO)c(CNc2ccc(-c3nc4ccccc4[nH]3)cc2)c1O` gave Mtb FBA inh 14, GDH-TPI counter 42* and UGM FP inh -2.
For CN(C)c1ccc(C=C(C#N)C(=O)c2ccccc2)cc1Br the results were Mtb FBA inh 1.
`CCCCc1cc(=O)oc2cc(C)cc(OCC(=O)O)c12` gave Rv3671c protease 0, Mtb FBA inh 152*, GDH-TPI counter 23 and UGM FP inh -1.
`N#Cc1cc2c(=O)n3ccccc3nc2n(Cc2cccnc2)c1=O` gave Rv3671c protease 1, Mtb FBA inh active, GDH-TPI counter 1 and UGM FP inh -2.
`O=C(O)c1ccc(N/N=C/c2cccc3nccnc23)cc1` gave Rv3671c protease 3, Mtb FBA inh -4, GDH-TPI counter 46* and UGM FP inh 1.
Cc1cccn2c(=O)c3cc(C(=O)NCCc4ccccc4)c(=N)n(CCCn4ccnc4)c3nc12 was read as Rv3671c protease 2, Mtb FBA inh 129*, GDH-TPI counter -4 and UGM FP inh 1.

Source: PubChem (several laboratories)
